Experimental findings from PubChem BioAssay (EPA / NIEHS) are described below.

Calls of active or inactive are those of the source. How the source made its calls: active means hit-call score of the fitted dose curve at least 0.9, where 1 is the maximum; inactive means score below 0.9.

Read-out in assay [1]: Low-density lipoprotein receptor (LDLR), LDLR (gene 3949)
The assay can be described thus: BSK_CASM3C_LDLR: BioMAP Diversity Plus: CASM3C Assay for Low-density lipoprotein receptor (LDLR) Biomarker Activity (AID 2283045).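 Further: LDLR protein level on the cell surface quantified by ELISA.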 To be noted: primary human coronary artery smooth muscle cells; actives raise or lower the signal.

Read-out in assay [2]: Monocyte Chemoattractant Protein-1 (MCP1), CCL2 (gene 6347)
The assay can be described thus: BSK_CASM3C_MCP1: BioMAP Diversity Plus: CASM3C Assay for Monocyte Chemoattractant Protein-1 (MCP1) Biomarker Activity (AID 2283046).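 Further: MCP-1 level quantified by ELISA 24 h after dosing.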 To be noted: primary human coronary artery smooth muscle cells; actives raise or lower the signal.

A short description of assay [3]: BSK_CASM3C_Proliferation: Cell Proliferation Assessment in the BioMAP Diversity Plus: CASM3C Assay (AID 2283047).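 Further: sulforhodamine B total protein stain as relative cell number at 560 nm; sub-confluent cells exposed 48 h before staining; fitted both ways against DMSO so gain or loss of cell number.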 To be noted: primary human coronary artery smooth muscle cells.
Read-out in assay [4]: Monokine induced gamma interferon (MIG), CXCL9 (gene 4283)
The assay can be described thus: BSK_CASM3C_MIG: BioMAP Diversity Plus: CASM3C Assay for Monokine induced gamma interferon (MIG) Biomarker Activity (AID 2283048).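 Further: MIG protein level measured by ELISA.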 The following applies: primary human coronary artery smooth muscle cells; actives raise or lower the signal.

Read-out in assay [5]: serum amyloid A (SAA), SAA1 (gene 6288)
The assay can be described thus: BSK_CASM3C_SAA: BioMAP Diversity Plus: CASM3C Assay for serum amyloid A (SAA) Biomarker Activity (AID 2283049).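 Further: SAA protein level quantified by ELISA.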 To be noted: primary human coronary artery smooth muscle cells; actives raise or lower the signal.

Assay [6] in a line: BSK_CASM3C_SRB: Viability Assessment in the BioMAP Diversity Plus: CASM3C Assay (AID 2283050).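 Further: cells exposed to compound for 24 h.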 To be noted: primary human coronary artery smooth muscle cells.
Read-out in assay [7]: Thrombomodulin, THBD (gene 7056)
Kind of assay: BSK_CASM3C_Thrombomodulin: BioMAP Diversity Plus: CASM3C Assay for Thrombomodulin Biomarker Activity (AID 2283051).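 Further: thrombomodulin protein level measured by ELISA 24 h after dosing.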 The following applies: primary human coronary artery smooth muscle cells; actives raise or lower the signal.

Read-out in assay [8]: Tissue Factor, F3 (gene 2152)
The assay can be described thus: BSK_CASM3C_TissueFactor: BioMAP Diversity Plus: CASM3C Assay for Tissue Factor Biomarker Activity (AID 2283052).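 Further: cell surface tissue factor protein level read by ELISA.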 The following applies: primary human coronary artery smooth muscle cells; actives raise or lower the signal.

Read-out in assay [9]: Interferon-gamma inducible Protein 10 (IP10), CXCL10 (gene 3627)
Kind of assay: BSK_hDFCGF_IP10: BioMAP Diversity Plus: hDFCGF Assay for Interferon-gamma inducible Protein 10 (IP10) Biomarker Activity (AID 2283053). To be noted: primary human foreskin fibroblasts; actives raise or lower the signal. The method, boiled down:
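Primary human foreskin fibroblasts exposed to chemicals for 24 h. IP-10 measured by ELISA; changes fitted bidirectionally against DMSO baseline.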

Read-out in assay [10]: Vascular cell adhesion molecule 1 (VCAM1), VCAM1 (gene 7412)
Kind of assay: BSK_CASM3C_VCAM1: BioMAP Diversity Plus: CASM3C Assay for Vascular cell adhesion molecule 1 (VCAM1) Biomarker Activity (AID 2283055).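 Further: VCAM-1 protein level quantified by ELISA on the cells.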 To be noted: primary human coronary artery smooth muscle cells; actives raise or lower the signal.

Read-out in assay [11]: Collagen III, COL3A1 (gene 1281)
The assay can be described thus: BSK_hDFCGF_CollagenIII: BioMAP Diversity Plus: hDFCGF Assay for Collagen III Biomarker Activity (AID 2283056). To be noted: primary human foreskin fibroblasts; actives raise or lower the signal. Summed up: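 ELISA readout of Collagen III in human dermal (foreskin) fibroblasts, taken 24 h post-treatment. Gain or loss relative to DMSO vehicle fitted in both directions.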

Read-out in assay [12]: Epidermal growth factor receptor (EGFR), EGFR (gene 1956)
The assay can be described thus: BSK_hDFCGF_EGFR: BioMAP Diversity Plus: hDFCGF Assay for Epidermal growth factor receptor (EGFR) Biomarker Activity (AID 2283057). To be noted: primary human foreskin fibroblasts; actives raise or lower the signal. Summed up: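 Primary human foreskin fibroblasts (hDFCGF system), sampled 24 h after dosing; EGFR quantified by ELISA. Bidirectional fit relative to DMSO baseline; SRB total-protein staining in parallel cultures for cytotoxicity.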

Read-out in assay [13]: Interleukin-8 (IL8), CXCL8 (gene 3576)
Kind of assay: BSK_hDFCGF_IL8: BioMAP Diversity Plus: hDFCGF Assay for Interleukin-8 (IL8) Biomarker Activity (AID 2283058). The following applies: primary human foreskin fibroblasts; actives raise or lower the signal. Summed up:
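IL-8 levels read by ELISA at 24 hours after dosing human skin fibroblast cultures. Parallel SRB staining assessed overt cytotoxicity, and gain or loss of signal was fitted against DMSO control.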

Assay [14] can be described thus: BSK_hDFCGF_Proliferation: Cell Proliferation Assessment in the BioMAP Diversity Plus: hDFCGF Assay (AID 2283059).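 Further: curves fitted for both rise and fall of signal versus DMSO baseline.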 The following applies: primary human foreskin fibroblasts. Summed up:
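This proliferation readout used SRB total-protein staining of human foreskin fibroblasts […], normalized to DMSO with bidirectional curve fitting.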

Read-out in assay [15]: Macrophage colony-stimulating factor (MCSF), CSF1 (gene 1435)
Kind of assay: BSK_hDFCGF_MCSF: BioMAP Diversity Plus: hDFCGF Assay for Macrophage colony-stimulating factor (MCSF) Biomarker Activity (AID 2283060). The following applies: primary human foreskin fibroblasts; actives raise or lower the signal. The method, boiled down: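 M-CSF levels read by ELISA at 24 h post-dosing in human skin fibroblasts. Parallel cultures stained with SRB assessed cytotoxicity at the same time point; response fitted in both directions against the DMSO baseline.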

A short description of assay [16]: BSK_hDFCGF_SRB: Viability Assessment in the BioMAP Diversity Plus: hDFCGF Assay (AID 2283061).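 Further: cells exposed to compound for 24 h before the read.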 The following applies: primary human foreskin fibroblasts. Summed up: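 Viability was read as total protein: after 10% TCA fixation, wells were stained with 0.1% sulforhodamine B and read at 560 nm. Primary human foreskin fibroblasts were dosed for 24 h, with bidirectional fitting versus DMSO.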

Read-out in assay [17]: TIMP metallopeptidase inhibitor 1 (TIMP1), TIMP1 (gene 7076)
Kind of assay: BSK_hDFCGF_TIMP1: BioMAP Diversity Plus: hDFCGF Assay for TIMP metallopeptidase inhibitor 1 (TIMP1) Biomarker Activity (AID 2283062). To be noted: primary human foreskin fibroblasts; actives raise or lower the signal. Summed up:
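TIMP-1 measured by ELISA 24 h after chemical dosing of primary human skin fibroblasts, with gain or loss fitted relative to DMSO. Parallel SRB staining (560 nm) monitored overt cytotoxicity.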

Read-out in assay [18]: Monokine induced gamma interferon (MIG), CXCL9 (gene 4283)
Kind of assay: BSK_hDFCGF_MIG: BioMAP Diversity Plus: hDFCGF Assay for Monokine induced gamma interferon (MIG) Biomarker Activity (AID 2283063). To be noted: primary human foreskin fibroblasts; actives raise or lower the signal. The method, boiled down: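 Human primary foreskin fibroblasts in the hDFCGF system, exposed to test chemical for 24 h; MIG measured by ELISA. Bidirectional curve fitting against DMSO negative control as activity baseline.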

Read-out in assay [19]: Matrix Metallopeptidase 1 (MMP1), MMP1 (gene 4312)
The assay can be described thus: BSK_hDFCGF_MMP1: BioMAP Diversity Plus: hDFCGF Assay for Matrix Metallopeptidase 1 (MMP1) Biomarker Activity (AID 2283064). To be noted: primary human foreskin fibroblasts; actives raise or lower the signal. Summed up:
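hDFCGF primary fibroblasts (human foreskin); chemical added; 24 h; MMP1 by ELISA; bidirectional fit vs DMSO.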

Read-out in assay [20]: Urokinase-type plasminogen activator receptor (uPAR), PLAUR (gene 5329)
The assay can be described thus: BSK_CASM3C_uPAR: BioMAP Diversity Plus: CASM3C Assay for Urokinase-type plasminogen activator receptor (uPAR) Biomarker Activity (AID 2283054).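 Further: cell-surface uPAR protein level quantified by ELISA.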 To be noted: primary human coronary artery smooth muscle cells; actives raise or lower the signal.

`O=C1NC(=O)C(c2ccccc2)(c2ccccc2)N1`: the result in [1], in assay [2], in assay [3], in [4], in assay [5] and in assay [6] was inactive. The result in assay [7], in [8], in [9], in [10], in assay [11] and in [12] was inactive. In addition, the result in assay [13], in assay [14], in [15], in assay [16], in assay [17] and in assay [18] was inactive. Besides, in assay [19], the outcome was inactive.
In general, AC50 refers to the concentration at which the activity in the assay is half-maximal. As to `CN(C)CCCN1c2ccccc2Sc2ccc(Cl)cc21`, the AC50 was 5.41 µM (active) in assay [1]; 20 µM (active) in [2]; 28 µM (active) in [3]; 28.5 µM (active) in assay [6]; 15 µM (active) in assay [7]; 26.1 µM (active) in [9]. In addition, the AC50 is 20 µM (active) in [20]; 31.4 µM (active) in assay [13]; 16.6 µM (active) in assay [14]; 22.1 µM (active) in assay [15]; 31.9 µM (active) in assay [16]; 31.1 µM (active) in [18]. Further, the AC50 in assay [19] is 31.5 µM (active). Moreover, the outcome in [4], in [5], in assay [8] and in assay [10] was inactive.
In the case of `O=C(O)c1[nH]n(-c2ccc(S(=O)(=O)O)cc2)c(=O)c1N=Nc1ccc(S(=O)(=O)O)cc1`, the outcome in assay [1], in [2], in assay [3], in assay [4], in [5] and in assay [6] was inactive. The result in assay [7], in assay [8], in assay [9], in assay [20], in assay [10] and in [11] was inactive. The outcome in assay [12], in assay [13], in [14], in [15], in [16] and in assay [17] was inactive. Moreover, the result in assay [18] and in assay [19] was inactive.
Turning to `CN(C)C(=O)NC1(c2ccccc2)CCN(CCC[C@]2(c3ccc(Cl)c(Cl)c3)CCCN(C(=O)c3ccccc3)C2)CC1`, the results for the concentration at half-maximal activity (AC50) in [1], in [2] and in assay [14] were 5 µM (active), 0.037 µM (active) and 6.29 µM (active), respectively. For the same compound, the outcome in [3], in [4], in [5], in assay [6], in [7] and in assay [8] was inactive. Besides, the result in assay [9], in assay [20], in [10], in [11], in [12] and in [13] was inactive. For the same compound, the result in [15], in assay [16], in [17], in assay [18] and in assay [19] was inactive.
Consider `CCCCC(CC)COP(=O)(OCC(CC)CCCC)OCC(CC)CCCC` (centres undefined), for which the result in [1], in [2], in [3], in [4], in assay [5] and in assay [6] was inactive. Further, the outcome in assay [8], in assay [9], in [20], in [10], in [11] and in [12] was inactive. Also, the outcome in assay [13], in assay [15], in assay [16], in [17], in [18] and in [19] was inactive. The half-maximal activity concentration (AC50) is 7.89 µM (active) in assay [7] and 7.49 µM (active) in assay [14].
As for `CC(=O)O[C@]1(C(C)=O)CC[C@H]2[C@@H]3C=C(Cl)C4=CC(=O)[C@@H]5C[C@@H]5[C@]4(C)[C@H]3CC[C@@]21C`, the result in assay [1], in [2], in [3], in assay [4], in assay [6] and in assay [7] was inactive. Also, the outcome in assay [8], in assay [9], in [20], in [10], in [12] and in assay [13] was inactive. Also, the result in assay [16], in assay [17], in [18] and in assay [19] was inactive. The concentration at half-maximal activity (AC50) in assay [11] was 27 µM (active); in assay [14], 17 µM (active).
With `CCc1nc(N)nc(N)c1-c1ccc(Cl)cc1`, the result in assay [1], in [2], in assay [3], in [4], in assay [5] and in assay [6] was inactive. Besides, the outcome in assay [7], in assay [8], in assay [9], in [20], in assay [10] and in assay [11] was inactive. The outcome in assay [12], in assay [13], in [14], in assay [15], in assay [16] and in assay [17] was inactive. Further, the outcome in assay [18] and in [19] was inactive.
As for `Cc1cc(SC2=C(O)C[C@@](CCc3ccc(N)cc3)(C(C)C)OC2=O)c(C(C)(C)C)cc1CO`, the result in assay [1], in assay [2], in assay [3], in assay [4], in [5] and in assay [6] was inactive. Also, the result in [7], in assay [8], in assay [9], in [20], in assay [10] and in assay [11] was inactive. The result in [12], in assay [13], in assay [14], in [15], in assay [16] and in assay [17] was inactive. The result in assay [18] and in [19] was inactive.
On to `CCc1cc(C2=C(C(=O)O)N(c3ccccc3C(F)(F)F)S(=O)(=O)c3ccccc32)cc2c1OCO2`, for which the AC50 was 7.18 µM (active) in assay [1], 32.5 µM (active) in [11], 15.5 µM (active) in assay [14] and 19.8 µM (active) in assay [19]. The result in assay [2], in assay [3], in assay [4], in assay [5], in assay [6] and in assay [7] was inactive. For the same compound, the result in [8], in [9], in assay [20], in [10], in assay [12] and in [13] was inactive. The outcome in assay [15], in assay [16], in assay [17] and in [18] was inactive.
